# Assay results reported in PubChem BioAssay (EPA / NIEHS).
# Activity calls are given as the source filed them. Rule for the calls: active = hit-call score of the fitted dose curve at least 0.9, where 1 is the maximum; inactive = score below 0.9.
# Target: Nuclear respiratory factor 1 (Homo sapiens) (UniProt Q16656)
# Assay: ATG_NRF1_CIS: Attagene CIS-FACTORIAL HepG2 Assay for human Nuclear Respiratory Factor 1 (NRF1) Orphan Gene (AID 2282987)
# Conditions: HepG2 NRF1 cis-element reporter, Attagene multiplex; actives raise or lower the signal
# Description: ATG_CIS is a cell-based, multiplexed-readout assay that uses HepG2, a human liver cell line, with measurements taken at 24 hours after chemical dosing in a 24-well plate.ATG_NRF1_CIS is one of 52 assay component(s) measured or calculated from the ATG_CIS assay. It is designed to make measurements of mRNA induction, a form of inducible reporter, as detected with fluorescence intensity signals by Reverse transcription polymerase chain reaction (RT-PCR) and Capillary electrophoresis technology.Data from the assay component ATG_NRF1_CIS was analyzed into 1 assay endpoint. This assay endpoint, ATG_NRF1_CIS, was analyzed with bidirectional fitting relative to DMSO as the negative control and baseline of activity. Using a type of inducible reporter, measures of mRNA for gain or loss-of-signal activity can be used to understand the reporter gene at the transcription factor-level as they relate to the gene NRF1. Furthermore, this assay endpoint can be referred to as a primary readout, because this assay has produced multiple assay endpoints where this one serves a reporter gene function. To generalize the intended target to other relatable targets, this assay endpoint is annotated to the dna binding intended target family, where the subfamily is nuclear respiratory factors.
# Human liver HepG2 cells are transiently transfected with multiple reporter transcription units (MRTUs) in 6-well plates using FuGene 6 reagent (Roche; 3 ml FuGene/1 mg DNA). The MRTU constructs are regulated by a cis-regulating element (promoter). […] A major difference between the CIS and TRANS system is that in CIS activities of endogenous TFs are measured, whereas the TRANS assay evaluates changes in activities of exogenous, chimeric NR-Gal4 proteins. […] At the end of 24 hour incubation, total RNA was isolated using TriZol reagent (Invitrogen). The isolated RNA is then reverse-transcribed using oligo(dT) primer and Mo-MLV reverse transcriptase (Invitrogen) with DNAse I (Ambion) treatment for 30 min. The one-tenth of the produced cDNA was amplified by PCR using Taq DNA polymerase (Invitrogen) and two reporter sequence-specific primers. The PCR products were fluorescently labeled by primer extension with 6-arboxyfluorescein (6-FAM) 5'-labeled reporter sequence-specific primer (2 min at 95 C, 20 s at 68 C and 10 min at 72 C) and these products were digested with 5U of HpaI (New England Biolabs) for 2h at 37 C. The fragments were purified using Qiaquick PCR columns (Qiagen), analyzed on an ABI 3130xL genetic analyzer (Applied Biosystems) with peak positions identified by using a set of X-rhodamine (ROX)-labeled MapMarker1000 molecular weight standards (BioVentures). The raw capillary electrophoresis data was processed using Attagraph software (Attagene).
# Sequence of Nuclear respiratory factor 1 (Homo sapiens) (Q16656 whole entry, looked up): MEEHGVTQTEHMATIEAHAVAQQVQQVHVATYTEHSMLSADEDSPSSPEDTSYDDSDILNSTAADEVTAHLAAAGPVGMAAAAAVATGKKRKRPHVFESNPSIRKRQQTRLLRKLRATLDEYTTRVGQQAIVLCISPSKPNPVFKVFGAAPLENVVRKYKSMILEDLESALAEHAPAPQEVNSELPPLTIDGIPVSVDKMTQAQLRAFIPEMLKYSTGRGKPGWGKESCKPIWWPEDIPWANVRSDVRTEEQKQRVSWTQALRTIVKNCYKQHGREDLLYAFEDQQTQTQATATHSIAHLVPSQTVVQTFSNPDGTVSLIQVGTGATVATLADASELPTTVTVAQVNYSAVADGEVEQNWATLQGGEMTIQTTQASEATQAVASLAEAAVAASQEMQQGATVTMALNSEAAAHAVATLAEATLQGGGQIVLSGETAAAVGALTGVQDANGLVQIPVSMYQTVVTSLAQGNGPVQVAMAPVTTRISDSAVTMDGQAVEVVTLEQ
Compound,outcome,AC50
O=C(O)c1c(Cl)ccc2cc(Cl)cnc12,inactive,–
COc1ccc(-c2ccccc2)cc1NNC(=O)OC(C)C,inactive,–
CCNC(=O)NC(=O)C(C#N)=NOC,inactive,–
CO/N=C(/C1=NOCCO1)c1ccccc1Oc1ncnc(Oc2ccccc2Cl)c1F,–,5.54 µM (active)
CCC(C)n1c(=O)[nH]c(C)c(Br)c1=O (stereo not given),inactive,–
Cc1c(COC(=O)[C@@H]2[C@H](/C=C(\Cl)C(F)(F)F)C2(C)C)cccc1-c1ccccc1,inactive,–
Nc1c(Cl)c(F)nc(OCC(=O)O)c1Cl,inactive,–
Cc1ccc(N=CN(C)C=Nc2ccc(C)cc2C)c(C)c1,inactive,–
Nc1c(Cl)c(Cl)nc(C(=O)O)c1Cl,inactive,–
O=c1n(Cl)c(=O)n(Cl)c(=O)n1Cl,inactive,–
COP(=S)(OC)Oc1ccc([N+](=O)[O-])c(C)c1,inactive,–
CCCC(=NOCC)C1=C(O)CC(CC(C)SCC)CC1=O (stereo not given),inactive,–
COC(=O)N(C(=O)N1CO[C@@]2(C(=O)OC)Cc3cc(Cl)ccc3C2=N1)c1ccc(OC(F)(F)F)cc1,inactive,–
CCSC(=O)N1CCCCCC1,inactive,–
CCCCC(O)(Cn1cncn1)c1ccc(Cl)cc1Cl (stereo not given),inactive,–
COC(=O)NC(=S)Nc1ccccc1NC(=S)NC(=O)OC,inactive,–
Nc1cnn(-c2ccccc2)c(=O)c1Cl,inactive,–
CNC(=O)N(C)c1nnc(C(C)(C)C)s1,inactive,–
CNC(=O)Oc1cccc2ccccc12,inactive,–
Cc1cnc(C2=NC(C)(C(C)C)C(=O)N2)c(C(=O)O)c1 (stereo not given),inactive,–

Compound,outcome,AC50
CC(C)N1C(=O)N(c2ccccc2)CSC1=NC(C)(C)C,inactive,–
CC(C)(C)C(=O)C(Oc1ccc(Cl)cc1)n1cncn1 (stereo not given),inactive,–
CC(C)C1(C)N=C(c2ncccc2C(=O)O)NC1=O (stereo not given),inactive,–
COC(=O)c1c(C(F)F)nc(C(F)(F)F)c(C2=NCCS2)c1CC(C)C,inactive,–
CSC(=O)c1c(C(F)F)nc(C(F)(F)F)c(C(=O)SC)c1CC(C)C,inactive,–
N#Cc1c(Cl)cccc1Cl,inactive,–
COP(=O)(OC)O/C(C)=C/C(=O)N(C)C,inactive,–
CN=C=S,inactive,–
CC(C)=CC1C(C(=O)OCc2coc(Cc3ccccc3)c2)C1(C)C (stereo not given),inactive,–
C=CCOC(=O)C(C)(C)OC(=O)c1cc(-n2c(=O)cc(C(F)(F)F)n(C)c2=O)ccc1Cl,inactive,–
C=C(C)CN(CC)c1c([N+](=O)[O-])cc(C(F)(F)F)cc1[N+](=O)[O-],inactive,–
Cn1c(-c2ccccc2)cc(-c2ccccc2)[n+]1C,inactive,–
CS(=O)(=O)c1cc(C(F)(F)F)ccc1C(=O)c1cnoc1C1CC1,inactive,–
CCOP(=S)(OCC)Oc1nc(Cl)n(C(C)C)n1,inactive,–
CS(=O)(=O)c1ccc(C(=O)C2C(=O)CCCC2=O)c([N+](=O)[O-])c1,inactive,–
CC(C)NC(=O)N1CC(=O)N(c2cc(Cl)cc(Cl)c2)C1=O,inactive,–
N#Cc1c[nH]cc1-c1cccc2c1OC(F)(F)O2,inactive,–
O=P(O)(O)CCCl,inactive,–
CCCN(CC)CC1COC2(CCC(C(C)(C)C)CC2)O1 (stereo not given),inactive,–
CCOP(=O)(OCC)Oc1nc(Cl)c(Cl)cc1Cl,inactive,–
